Shown are actives, neighbours in structure and some others; about 2.8% of the full set was active somewhere.
KDM5B inhibitor – KDM5B demethylase inhibition; 220,000 tested, 2.6% active; Q9UGL1; KDM5B demethylase, FDH-coupled NADH fluorescence (FDH is formaldehyde dehydrogenase); Potency, µM (doses to about 57.7 µM), usual class: inhibitors; AID 1347165; active = well fitted inhibition curve with a large enough effect; inconclusive = small, poorly fitted or top-dose-only effect; inactive = no such curve, though single readings can be large or run the other way; also: nearly all actives have a fitted effect of over 70% in size
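Measured: NADH fluorescence change, 30 min, RT. System: KDM5BΔAP 200 nM final, H3K4me3 peptide, α-KG, Fe(II), ascorbate, NAD⁺ plus FDH, pH 7.5 HEPES. Compounds: titrated, 10 min pre-incubation with enzyme.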
IP6K1 inh – inhibitors of human IP6K1. IP6K1 kinase, ADP-Glo luminescence, 2 h; stronger effect = lower value. AID 1645851. 140,000 tested, 0.81% active. activity change, % (series mostly up to about 58 µM); in the data active = activity change below about -25%
Target sequence (Q92551 whole entry, looked up): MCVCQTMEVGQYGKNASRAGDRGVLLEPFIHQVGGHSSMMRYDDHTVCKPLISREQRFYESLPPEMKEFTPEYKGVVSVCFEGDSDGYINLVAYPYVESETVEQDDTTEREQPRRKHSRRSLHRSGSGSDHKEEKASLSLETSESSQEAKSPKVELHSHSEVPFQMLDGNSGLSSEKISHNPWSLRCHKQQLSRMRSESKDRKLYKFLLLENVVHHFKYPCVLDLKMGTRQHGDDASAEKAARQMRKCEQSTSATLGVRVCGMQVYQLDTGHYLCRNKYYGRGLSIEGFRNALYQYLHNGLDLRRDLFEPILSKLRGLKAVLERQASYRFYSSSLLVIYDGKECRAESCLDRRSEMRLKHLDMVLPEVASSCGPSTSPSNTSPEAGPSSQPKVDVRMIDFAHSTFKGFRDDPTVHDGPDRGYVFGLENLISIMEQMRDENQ
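ADP-Glo luminescence measures ADP made by human IP6K1 during a 2 h RT reaction with ATP/IP6 (mix at 1.3 mM/130 uM); top library doses 57.5 and 19.1 uM final.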
Of the large screens only hits and unclear results are named; the others gave an inactive call.

COc1ccccc1-c1nc(N2CCOCC2)cc2c1CN(c1ccccc1)C2=O	KDM5B inhibitor 35µM
Cc1cc(C)cc(-c2ccc(CN3CCCC(NC(=O)c4ccncc4)C3)cc2)c1 (centres undefined)	none (no result: KDM5B inhibitor)
O=C(NCc1nnc2c(-c3nc(C4CC4)no3)cccn12)c1ccccc1Cl	KDM5B inhibitor inconclusive
COc1ccccc1CC(=O)N1CCc2c(nc3cc[nH]n3c2=O)C1	KDM5B inhibitor 28µM
COc1ccc(/C=C/C(=O)c2cc3ccccc3o2)cc1OC	none (no result: IP6K1 inh)
C[S+](=O)([O-])c1ccc(-c2nc(C(=O)NCCc3ccc(Cl)cc3)n3ccccc23)cc1	KDM5B inhibitor 89.1µM
COc1ccc(CN2C[C@@H](F)[C@@H](OCc3nc4ccccc4n3C)C2)cn1	none
O=C(Nc1cccc(C(F)(F)F)c1)c1cc2nc(-c3ccco3)cc(C(F)(F)Cl)n2n1	KDM5B inhibitor inconclusive
c1csc(-c2nc3ccccn3c2Nc2ccc3c(c2)OCCO3)c1	KDM5B inhibitor inconclusive
COc1ccccc1-n1nc(-c2c(C)nc3scc(CC(=O)NCc4ccccc4)n3c2=O)cc1C	KDM5B inhibitor 25.1µM
CC#CCn1cc2c3c(cccc31)[C@H](CC(C)C)N[C@H](C(=O)NCCNC(C)=O)C2	KDM5B inhibitor 31.6µM
Cc1noc(C)c1CCC(=O)NC1CCCc2c1[nH]c1ccccc21 (centres undefined)	KDM5B inhibitor 28.2µM
COc1ccnc(-c2nnc3ccc(NCc4cnccn4)nn23)c1	none (no result: KDM5B inhibitor)
O=C(NCCc1ccc(Cl)cc1)c1ccc2nnc(-c3cc(F)ccc3F)n2c1	none (no result: KDM5B inhibitor)
CCCCNC(=O)Cc1csc2nc(C)c(-c3cc(C)n(-c4ccc(F)cc4)n3)c(=O)n12	KDM5B inhibitor 28µM
NC(=O)Cc1c[nH]c2ncc(-c3ccccc3Oc3ccccc3)cc12	KDM5B inhibitor inconclusive
COc1ccc(C(=O)NCc2nnc3ccc(-c4ccc(C)c(C)c4)nn23)cc1F	KDM5B inhibitor 32µM
COc1cccc(-c2ccc(CN3CCCC3C(=O)NCc3ccccc3)cc2)c1 (centres undefined)	none (no result: KDM5B inhibitor)
Cc1nn(-c2ccccc2)c2c1C(C)N(C1CCN(C(=O)c3ccccc3Cl)C1)C2=O (centres undefined)	none (no result: KDM5B inhibitor)
COc1ccccc1-c1cccc(CN2CCC(NC(=O)Cc3ccc(C(F)(F)F)cc3)CC2)c1	none (no result: KDM5B inhibitor)
COc1ccccc1-c1cccc(CN2CCCC(C(=O)NCc3ccc4c(c3)OCO4)C2)c1 (centres undefined)	none (no result: KDM5B inhibitor)
O=C(NC1CCOC2(CCOCC2)C1)c1ccc(-c2cnco2)cc1 (centres undefined)	none
COc1ccccc1CN1CCNc2cnc(Nc3ccccc3)cc2C1	KDM5B inhibitor inconclusive
O=C(C1CCCN(C2CCN(C3Cc4ccccc4C3)CC2)C1)N1CCCC1 (centres undefined)	none
CC(=O)N1CCN(C(=O)C2CCCN2C(=O)c2cccc(-c3ccccn3)c2)CC1 (centres undefined)	none (no result: KDM5B inhibitor)
Cc1cccc(C(=O)N2CCC(c3nc(C4CCOCC4)no3)C2)c1 (centres undefined)	KDM5B inhibitor inconclusive
O=C(Cn1c(-c2cscn2)nc2ccccc21)Nc1ccc(N2CCCC2=O)cc1	none (no result: IP6K1 inh)
COc1cccc(CCNC(=O)c2c(C)nc3cnccn23)c1	none (no result: KDM5B inhibitor)
CC1CCN(CCc2nc3c([nH]2)CC(C)(C)CNC3=O)CC1	none
COc1ccc(-c2cc(C(=O)NCC3CCCO3)c3cc(C)ccc3n2)cc1 (centres undefined)	none (no result: IP6K1 inh)
CCNc1ncc(C(=O)NC2CC(c3nnc(CO)n3CC)C2)cn1 (centres undefined)	KDM5B inhibitor 25µM
CNC(=O)c1ccc2c(c1)C1(CCN(CC3CC3)C1)CN2Cc1ccccc1 (centres undefined)	KDM5B inhibitor 35µM
COc1ccc(-c2ccc3c(c2)C(=O)N2CC[C@H](NS(=O)(=O)c4cccs4)[C@H]2C(=O)N3)cc1	KDM5B inhibitor 22.4µM
COc1ccc(C(=O)N2CCCC2C(=O)N2CCCC(c3nc4ncccc4[nH]3)C2)cc1 (centres undefined)	none (no result: KDM5B inhibitor)
Cc1noc(-c2cccs2)c1C(=O)NCc1ccccc1Cl	KDM5B inhibitor inconclusive
Cc1ccccc1C(=O)NC1CCN(c2nc3ncccc3o2)CC1	KDM5B inhibitor 31.6µM
O=C(NCc1ccccc1)C1CC(=O)N(C2CN(S(=O)(=O)c3cccc(F)c3)C2)C1 (centres undefined)	none (no result: KDM5B inhibitor)
O=C(CCNc1c(-c2cccc(F)c2)nc2cnccn12)NCc1ccccc1F	KDM5B inhibitor 28µM
COc1ccc(OC)c([S+](=O)([O-])c2nnn3c2nc(N2CCC(F)CC2)c2ccccc23)c1	KDM5B inhibitor 50µM
CCn1c(=O)c2ccnn2c2ccc(C(=O)NCCCOC(C)C)cc21	KDM5B inhibitor 32µM
CSc1ccc2cc(CN(C)CCO)c(-c3ccc(Cl)cc3)nc2c1	KDM5B inhibitor 28µM
CC(C)NC(=O)c1ccc2nccn2c1	KDM5B inhibitor 141µM
O=C(c1ccccc1F)N1CCC(n2cc(-c3nc(-c4ccccc4)no3)nn2)C1 (centres undefined)	none
Cc1nc(C2(C)CCN(C(=O)c3ccc(Cc4c(C)noc4C)o3)CC2)no1	none
Cc1ocnc1C(=O)NC1CC(c2nnc(Cn3cccn3)n2C)C1 (centres undefined)	none
O=C(Nc1ccccc1)N[C@H]1C[C@H]2C(=O)NC[C@@H](CCC(=O)N3CCN(c4ccccc4)CC3)N2C1	none
CN(Cc1ccccc1)C(=O)c1cc(-c2cccnc2)nc2ccccc12	none (no result: IP6K1 inh)
Cc1nn(C)cc1-c1ccnc(NCCCN2CCCC(CO)C2)n1 (centres undefined)	KDM5B inhibitor inconclusive
